Screening results (PubChem)
PME-1 primary: PME-1 (human) inhibition. hit rate 0.53% among 320,000. Q9Y570. inhibition, % at 5.9 µM. recombinant PME-1, FP-Rh probe fluorescence polarization. AID 2130;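 active = inhibition above the campaign mean of all compounds plus 3 SD, cut at about 26% in these data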;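 note: competitive labeling of PME-1 active site by serine hydrolase directed probe; 0% = PME-1 with DMSO and 100% = wells lacking PME-1 enzyme; inhibitors block probe labeling so polarization falls and inhibition rises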
Fam108B inh: blocks mouse Fam108B hydrolase in RBBP9 counter-screen; AID 1947; recombinant Fam108B, FP-Rh probe fluorescence polarization; hit rate 0.33% among 300,000; inhibition, % at 9.51 µM;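 active = inhibition above the screen mean inhibition plus 3 SD, computed separately per campaign, cut at about 18% in these data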;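 note: inhibitors lower polarization as less probe binds the enzyme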
PAFAH1B3 FP inh: inhibitors of human PAFAH1B3; Q15102; recombinant PAFAH1B3, FP-rhodamine probe, fluorescence polarization; inhibition, % at 3.39 µM; hit rate 0.28% among 340,000; AID 492972;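 active = inhibition above the screen-wide average of all tested compounds plus 3 SD, cut at about 25% in these data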;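 note: 0% = enzyme with DMSO only and 100% = wells lacking PAFAH1B3 protein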
PAFAH2 FP inh: inhibitors of human PAFAH2. recombinant PAFAH2, FP-rhodamine activity probe, fluorescence polarization. inhibition, % at 3.39 µM. hit rate 0.99% among 340,000;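 active = inhibition above the mean over all tested compounds plus 3 SD, cut at about 30% in these data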;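 note: inhibitors block probe labeling of enzyme so polarization drops; 0% = enzyme with DMSO and 100% = wells lacking PAFAH2 protein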
PAFAH1B2 FP inh: blocks human PAF acetylhydrolase 1b catalytic subunit 2. inhibition, % at 3.39 µM. hit rate 1.2% among 340,000. recombinant PAFAH1B2, FP-rhodamine activity probe, fluorescence polarization;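 active = inhibition above the mean of all tested compounds plus 3 SD, cut at about 24% in these data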;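 note: 0% = enzyme with DMSO and 100% = wells lacking PAFAH1B2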
pPAFAH FP inh: inhibitors of human plasma PAF acetylhydrolase (pPAFAH); recombinant pPAFAH, FP-rhodamine probe fluorescence polarization; inhibition, % at 3.39 µM; hit rate 1.5% among 330,000;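 active = inhibition above the mean inhibition across the screen plus 3 SD, cut at about 25% in these data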;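 note: inhibitors block binding of the rhodamine activity-based probe so polarization drops; 0% = enzyme with DMSO and 100% = wells lacking pPAFAH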
Target sequence (Q13093 whole entry, looked up): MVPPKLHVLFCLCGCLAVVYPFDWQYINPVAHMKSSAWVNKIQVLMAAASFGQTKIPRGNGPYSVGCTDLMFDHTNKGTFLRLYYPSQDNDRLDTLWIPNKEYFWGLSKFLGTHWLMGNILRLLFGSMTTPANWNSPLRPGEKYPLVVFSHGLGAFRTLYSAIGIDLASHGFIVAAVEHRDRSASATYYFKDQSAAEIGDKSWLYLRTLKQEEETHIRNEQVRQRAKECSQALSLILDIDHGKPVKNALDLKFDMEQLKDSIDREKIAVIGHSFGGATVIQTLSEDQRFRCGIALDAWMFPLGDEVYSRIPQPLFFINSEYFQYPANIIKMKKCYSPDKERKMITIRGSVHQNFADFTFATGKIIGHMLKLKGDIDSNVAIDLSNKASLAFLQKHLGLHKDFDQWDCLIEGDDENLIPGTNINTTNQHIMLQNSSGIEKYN
PAFAH2 confirm: confirmation of human PAFAH2 inhibitors; shares compounds with PAFAH2 FP inh; recombinant PAFAH2, FP-rhodamine activity probe, fluorescence polarization; inhibition, % at 3.39 µM; hit rate 65% among 2,300; AID 493030;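 active = mean inhibition over three repeats above a set limit taken from the earlier primary screen, cut at about 30% in these data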;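 note: inhibitor blocks binding of rhodamine activity probe so polarization falls; 0% = enzyme with DMSO and 100% = wells lacking PAFAH2 protein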
Active calls of the source: *; / = no result shown. Sampled rows, rich in hits. Any-hit rate of the full collection: about 2.8%.

SMILES	PME-1 primary	Fam108B inh	PAFAH1B3 FP inh	PAFAH2 FP inh	PAFAH1B2 FP inh	pPAFAH FP inh	PAFAH2 confirm
O=C(COC(=O)c1ccc2c(c1)OCO2)NC1CCCCC1	/	/	6	89*	6	22	82*
O=C(CCCOC(=O)c1ccc(O)cc1)c1ccccc1	/	/	8	50*	8	13	45*
CCCNC(=O)c1ccc2c(=O)c(O)c(C)[nH]c2c1	5	3	10	3	4	2	/
O=C(COC(=O)c1ccc(Cl)nc1)Nc1ccc(Cl)cc1	/	/	4	36*	3	/	33*
Cc1cc(C)c(NC(=O)COC(=O)/C=C/c2cccs2)c(C)c1	0	-4	-12	35*	3	3	31*
O=C(COC(=O)c1ccccc1)Nc1ccccc1Br	-5	0	-7	36*	-2	10	25
Cc1ccc(C(=O)OCc2nnc(-c3ccccc3)o2)cc1S(=O)(=O)N1CCOCC1	1	1	11	61*	5	3	47*
Cc1sc2nc(-c3ccco3)oc(=O)c2c1C	-2	1	11	62*	0	-2	47*
COC(=O)C(CC(C)C)NC(=O)CSc1nc(-c2ccccc2)c(C#N)c(=O)[nH]1 (configuration not stated)	-1	1	6	3	9	5	/
CC(NC(=O)c1cc(S(=O)(=O)N2CCCC2)cn1C)c1ccccc1 (configuration not stated)	4	1	2	1	4	6	/
Cc1nnc(NC(=O)c2csc3c2CCC(C)C3)s1 (configuration not stated)	10	-2	10	-2	8	2	/
Cc1ccc(CN2C(=O)C(=O)N(CC(N)=O)C2=O)cc1	5	3	6	-8	0	0	/
O=C(/C=C/c1ccco1)OCc1nnc(-c2ccccc2)o1	-2	0	8	68*	3	4	55*
O=C(CCC(=O)c1cccs1)OCc1ccc([N+](=O)[O-])cc1	2	/	9	0	0	-2	/
CC1CCN(C(=O)COC(=O)/C=C/c2ccc(Br)o2)CC1	4	/	7	30*	1	6	11
Cc1cccn2c(=O)c(C=NCCO)c(NCc3ccco3)nc12	1	-3	2	5	10	1	/
Cc1ccc(NC(=O)COC(=O)c2ccco2)cc1	-2	3	5	62*	5	1	53*
CN(C(=O)c1ccccc1C(=O)OCC(=O)Nc1cccc(Br)c1)c1ccccc1	8	/	-4	76*	-2	2	76*
C[C@H](CO)N1C[C@H](C)[C@@H](CN(C)C(=O)Nc2ccc3c(c2)OCO3)Oc2c(NC(=O)Nc3ccc4c(c3)OCO4)cccc2C1=O	/	/	11	-1	0	8	/
Cc1ccc(C(=O)CNc2cc(C)ccc2C)cc1	3	1	2	-9	0	4	/
COC(=O)Cn1cnc(C(=O)Nc2ccc(C)c(C)c2)n1	/	/	5	0	7	6	/
Cc1c(Cl)cccc1NS(=O)(=O)c1ccc(-c2ccc(=O)[nH]n2)o1	9	0	2	4	-4	15	/
CCN(C(=O)CSc1ccccn1)C1CCCCC1	/	/	2	2	11	1	/
COc1cc2[nH]c(=O)n(CCCCCC(=O)N3CC=C(c4ccccc4)CC3)c(=O)c2cc1OC	-2	-7	7	-2	0	20	/
Nc1cccc(C(=O)OCC(=O)NC2CCCc3ccccc32)c1 (configuration not stated)	6	2	4	53*	-3	11	28
SMILES	PME-1 primary	Fam108B inh	PAFAH1B3 FP inh	PAFAH2 FP inh	PAFAH1B2 FP inh	pPAFAH FP inh	PAFAH2 confirm
NC(=O)c1ccsc1NC(=O)C1CCN(S(=O)(=O)c2cccs2)CC1	10	2	8	1	0	-1	/
COc1ccc(C(=O)OCC(=O)Nc2ccc3c(c2)OCO3)cc1S(=O)(=O)N1CCOCC1	/	/	4	82*	3	/	82*
O=C(OCC(=O)C12CC3CC(CC(C3)C1)C2)c1cccnc1Cl	-21	1	3	47*	9	8	37*
N/C(=N\OC(=O)c1ccc2c(c1)OCO2)c1cccnc1	0	-2	4	4	4	7	/
CC1(C)C(/C=C/C=C/C=C/C=C2\N(CCCCS(=O)(=O)O)c3ccc4ccccc4c3C2(C)C)=[N+](CCCCS(=O)(=O)[O-])c2ccc3ccccc3c21	-52	-4	-32	43*	-12	29*	26
O=C(COC(=O)/C=C/c1ccccc1)Nc1ccc2c(c1)OCCO2	-3	/	-7	69*	4	8	56*
O=C(COC(=O)c1ccccc1F)Nc1cccnc1Cl	2	1	-11	35*	0	5	16
CC(C)=CC(=O)OCC(=O)Nc1ccc(Cl)cn1	1	-4	5	52*	5	3	43*
CCOCCOC(=O)NCCCCCCNC(=O)OCCOCC	-1	-3	9	60*	1	3	47*
COCC(=O)OCC(=O)Nc1ccccc1-c1ccccc1	5	-2	2	5	6	2	/
Cc1ccc(C)c(Sc2ccc(NC(=O)CCN3C(=O)NC4(CCCC4)C3=O)cc2)c1	-14	/	-3	49*	4	24	54*
O=C(COC(=O)c1n[nH]c2ccccc12)Nc1ccccc1	-6	-1	6	76*	1	0	67*
Cc1ccc(C(=O)OCC(=O)NC2CCCC2)cc1C	9	-1	9	87*	4	17	82*
Cc1cc(Cn2ccnc2)c(C)c([N+](=O)[O-])c1Cn1ccnc1	-1	-2	6	1	1	2	/
Cc1cccc(OC(C)C(=O)Nc2nc(-c3ccncc3)cs2)c1 (configuration not stated)	/	/	-1	-2	0	/	/
COc1ccc(NC(=O)CSc2nc(=O)n(CCN(C)C)c3c2CCCC3)cc1OC	-2	-4	0	0	3	5	/
O=C(COC(=O)CN1C(=O)c2ccccc2C1=O)Nc1ccccc1	/	/	11	5	5	5	/
O=C(c1cnn2c(C(F)(F)F)cc(-c3ccccc3)nc12)N1CCCc2ccccc21	1	3	-1	39*	2	6	39*
Cc1cc(/C=N/n2cnnc2)c(C)n1-c1ccc(OCc2ccc(Cl)cc2)cc1	-6	-3	-1	0	7	13	/
CCN(CC)CCC(O)(c1ccc2c(c1)OCO2)c1cc(OC)c(OC)c(OC)c1 (configuration not stated)	/	/	4	1	6	/	/
O=C(COC(=O)c1ccc(F)cc1F)NCCC1=CCCCC1	8	/	8	47*	3	17	31*
O=S(=O)(Nc1c(O)ccc2ccccc12)c1cccc2ccccc12	3	-1	20	32*	6	12	16
COc1cc(C=c2c3ccccc3n3c2cc(-c2ccccc2)[n+]3C)cc(OC)c1OC	/	/	25	55*	-7	/	20
CC(=O)Nc1ccc(C(=O)OCC(=O)Nc2c(F)cccc2F)cc1	2	-3	7	50*	4	-2	38*
